Results reported in PubChem BioAssay AID1159580 (chemical genetic matrix, 2015).
Values joined by “and” are separate entries in the source; they are usually repeats but may differ in a detail not shown here. Identical values can stand only once. Screen size: about 5,500 compounds; about 2,000 (36%) were called active. Another 18% or so got no clear call; they are omitted. Cut-off read from the data, not from the text of the source: active = normalized growth mostly below about 0.91 (no sharp cut-off); inconclusive = no clear call, values can overlap the other calls; inactive = mostly above about 0.92. The list shows a part of the results.

Assay: chemical genetic growth profiling, strain panel (AID 1159580);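 note: tested at 20 µM; growth read once vehicle control cultures reached saturation at 30 °C; 1 = growth at the plate median or of vehicle wells; lower values mean less growth of the strain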
Conditions: S. cerevisiae deletion strains, growth OD

Measured: normalized growth

Oc1c(Cl)cc(Cl)cc1Sc1cc(Cl)cc(Cl)c1O
inactive: locus YBR021W, strain FUR4, stronger effect = lower value 0.989 | locus YBR229C, strain ROT2, stronger effect = lower value 0.998 | locus YCL029C, strain bik1, stronger effect = lower value 0.964 | locus YDL035C, strain GPR1, stronger effect = lower value 1.05 | locus YDL074C, strain BRE1, stronger effect = lower value 0.979 | locus YDL101C, strain DUN1, stronger effect = lower value 0.978 | locus YDL185W, strain tfp1, stronger effect = lower value 0.966 | locus YDL192W, strain arf1, stronger effect = lower value 0.992 | locus YDR101C, strain arx1, stronger effect = lower value 0.978 | locus YDR150W, strain NUM1, stronger effect = lower value 0.982 | locus YDR162C, strain NBP2, stronger effect = lower value 1.01 | locus YDR318W, strain mcm21, stronger effect = lower value 0.98 | locus YDR388W, stronger effect = lower value 0.983 | locus YDR502C, strain sam2, stronger effect = lower value 0.985 | locus YEL061C, strain CIN8, stronger effect = lower value 0.988 | locus YER110C, stronger effect = lower value 0.964 | locus YER155C, strain BEM2, stronger effect = lower value 0.985 | locus YER167W, strain BCK2, stronger effect = lower value 0.996 | locus YGL078C, strain dbp3, stronger effect = lower value 0.984 | locus YGL086W, strain mad1, stronger effect = lower value 0.995 | locus YGL248W, strain PDE1, stronger effect = lower value 0.981 | locus YGR078C, strain PAC10, stronger effect = lower value 0.981 | locus YGR135W, strain pre9, stronger effect = lower value 0.98 | locus YGR229C, strain SMI1, stronger effect = lower value 1.02 | locus YGR252W, strain gcn5, stronger effect = lower value 1.03 | locus YHR079C, strain IRE1 (second series), stronger effect = lower value 0.966 | locus YHR094C, strain hxt1, stronger effect = lower value 0.976 | locus YHR129C, strain ARP1, stronger effect = lower value 0.994 | locus YHR200W, strain rpn10, stronger effect = lower value 0.97 | locus YIL066C, strain RNR3, stronger effect = lower value 1.01 | locus YIL073C, strain SPO22, stronger effect = lower value 0.942 | locus YIL125W, strain kgd1, stronger effect = lower value 0.996 | locus YIR030C, strain dcg1, stronger effect = lower value 1.01 | locus YJL134W, strain LCB3, stronger effect = lower value 0.989 | locus YJL168C, strain set2, stronger effect = lower value 0.984 | locus YJL187C, strain SWE1 (second series), stronger effect = lower value 0.969 | locus YJR043C, strain POL32, stronger effect = lower value 1.05 | locus YJR075W, strain HOC1, stronger effect = lower value 0.962 | locus YKL009W, strain mrt4, stronger effect = lower value 0.956 | locus YKL068W, stronger effect = lower value 0.978 | locus YKL085W, strain MDH1 (second series), stronger effect = lower value 0.973 | locus YKL085W, strain MDH1, stronger effect = lower value 0.973 | locus YKR001C, strain vps1, stronger effect = lower value 1.01 | locus YLR039C, strain RIC1, stronger effect = lower value 0.945 | locus YLR058C, strain SHM2, stronger effect = lower value 0.984 | locus YLR102C, strain apc9, stronger effect = lower value 0.962 | locus YLR262C, strain YPT6, stronger effect = lower value 1 | locus YLR268W, strain sec22, stronger effect = lower value 0.976 | locus YLR330W, strain CHS5, stronger effect = lower value 0.995 | locus YLR342W, strain FKS1 (second series), stronger effect = lower value 1.05 | locus YLR371W, strain rom2, stronger effect = lower value 0.994 | locus YLR418C, strain cdc73, stronger effect = lower value 0.979 | locus YML016C, strain PPZ1, stronger effect = lower value 0.991 | locus YML032C, strain rad52, stronger effect = lower value 0.986 | locus YML124C, strain tub3, stronger effect = lower value 0.989 | locus YMR078C, strain ctf18, stronger effect = lower value 0.989 | locus YMR223W, strain ubp8, stronger effect = lower value 0.991 | locus YMR307W, strain GAS1, stronger effect = lower value 1.17 | locus YNL067W, strain RPL9B, stronger effect = lower value 0.941 | locus YNL233W, strain BNI4, stronger effect = lower value 0.966 | locus YNL250W, strain rad50, stronger effect = lower value 0.98 | locus YNL271C, strain bni1, stronger effect = lower value 0.996 | locus YNL298W, strain CLA4, stronger effect = lower value 0.967 | locus YNL307C, strain MCK1, stronger effect = lower value 0.975 | locus YNR052C, strain pop2, stronger effect = lower value 0.982 | locus YOL006C, strain TOP1, stronger effect = lower value 0.921 | locus YOL012C, strain htz1 0.709 | locus YOL147C, strain pex11, stronger effect = lower value 0.975 | locus YOR061W, strain CKA2, stronger effect = lower value 0.994 | locus YOR069W, strain VPS5, stronger effect = lower value 0.989 | locus YOR136W, strain idh2, stronger effect = lower value 0.978 | locus YOR144C, strain elg1, stronger effect = lower value 0.993 | locus YOR184W, strain ser1, stronger effect = lower value 0.979 | locus YOR316C, strain cot1, stronger effect = lower value 0.97 | locus YPL055C, strain LGE1, stronger effect = lower value 0.973 | locus YPL241C, strain CIN2, stronger effect = lower value 0.984 | locus YPR119W, strain clb2, stronger effect = lower value 0.985 | locus YPR141C, strain kar3, stronger effect = lower value 0.979 | locus YPR163C, strain tif3, stronger effect = lower value 0.983 | locus YPR167C, strain met16, stronger effect = lower value 0.986 | strain wtn01, stronger effect = lower value 0.995
active: locus YAL021C, strain ccr4, stronger effect = lower value 0.067 | locus YAL026C, strain drs2, stronger effect = lower value 0.0634 | locus YAL030W, strain snc1, stronger effect = lower value 0.0557 | locus YBL061C, strain skt5, stronger effect = lower value 0.0575 | locus YBR009C, strain hhf1, stronger effect = lower value 0.061 | locus YBR023C, strain chs3, stronger effect = lower value 0.0607 | locus YBR171W, strain sec66, stronger effect = lower value 0.077 | locus YBR231C, strain swc5, stronger effect = lower value 0.0615 | locus YBR279W, strain paf1, stronger effect = lower value 0.0577 | locus YCL011C, strain gbp2, stronger effect = lower value 0.0589 | locus YCL016C, strain dcc1, stronger effect = lower value 0.064 | locus YCL069W, strain vba3, stronger effect = lower value 0.0603 | locus YCR088W, strain abp1, stronger effect = lower value 0.0604 | locus YDL005C, strain med2, stronger effect = lower value 0.0721 | locus YDL040C, strain nat1, stronger effect = lower value 0.0555 | locus YDR001C, strain nth1, stronger effect = lower value 0.0578 | locus YDR069C, strain doa4, stronger effect = lower value 0.0618 | locus YDR137W, strain rgp1, stronger effect = lower value 0.09 | locus YDR159W, strain sac3, stronger effect = lower value 0.0888 | locus YDR195W, strain ref2 0.123 | locus YDR297W, strain sur2, stronger effect = lower value 0.0581 | locus YDR334W, strain swr1, stronger effect = lower value 0.0632 | locus YDR335W, strain msn5, stronger effect = lower value 0.0596 | locus YDR392W, strain spt3, stronger effect = lower value 0.081 | locus YEL003W, strain gim4, stronger effect = lower value 0.0535 | locus YEL037C, strain rad23, stronger effect = lower value 0.0573 | locus YEL061C, strain CIN8 (second series), stronger effect = lower value 0.0607 | locus YER015W, strain faa2, stronger effect = lower value 0.0587 | locus YER016W, strain bim1, stronger effect = lower value 0.0576 | locus YER111C, strain swi4, stronger effect = lower value 0.0718 | locus YER155C, strain BEM2 (second series), stronger effect = lower value 0.0937 | locus YFR010W, strain ubp6, stronger effect = lower value 0.0679 | locus YGL167C, strain pmr1, stronger effect = lower value 0.0712 | locus YGL173C, strain kem1, stronger effect = lower value 0.0685 | locus YGL227W, strain vid30, stronger effect = lower value 0.0624 | locus YGL240W, strain doc1, stronger effect = lower value 0.0755 | locus YGL253W, strain hxk2, stronger effect = lower value 0.0537 | locus YHR013C, strain ard1, stronger effect = lower value 0.105 | locus YHR027C, strain rpn1, stronger effect = lower value 0.0591 | locus YHR079C, strain IRE1, stronger effect = lower value 0.129 | locus YHR142W, strain chs7, stronger effect = lower value 0.0784 | locus YJL092W, strain hpr5, stronger effect = lower value 0.0598 | locus YJL095W, strain BCK1 (second series), stronger effect = lower value 0.0564 | locus YJL115W, strain asf1, stronger effect = lower value 0.0719 | locus YJL129C, strain trk1, stronger effect = lower value 0.0818 | locus YJL154C, strain vps35, stronger effect = lower value 0.0607 | locus YJL164C, strain tpk1, stronger effect = lower value 0.0913 | locus YJL166W, strain qcr8, stronger effect = lower value 0.0591 | locus YJR066W, strain TOR1, stronger effect = lower value 0.00096 | locus YKL160W, strain elf1, stronger effect = lower value 0.0607 | locus YKR026C, strain gcn3, stronger effect = lower value 0.0616 | locus YKR091W, strain srl3, stronger effect = lower value 0.0572 | locus YLL001W, strain dnm1, stronger effect = lower value 0.0641 | locus YLL026W, stronger effect = lower value 0.0559 | locus YLL041C, strain sdh2, stronger effect = lower value 0.0561 | locus YLR027C, strain aat2, stronger effect = lower value 0.0575 | locus YLR113W, strain HOG1, stronger effect = lower value 0.152 | locus YLR221C, strain rsa3, stronger effect = lower value 0.0589 | locus YLR258W, strain gsy2, stronger effect = lower value 0.0608 | locus YLR262C, strain YPT6 (second series), stronger effect = lower value 0.0722 | locus YLR320W, strain mms22, stronger effect = lower value 0.0755 | locus YLR342W, strain FKS1, stronger effect = lower value 0.0628 | locus YLR357W, strain rsc2, stronger effect = lower value 0.119 | locus YLR370C, strain arc18, stronger effect = lower value 0.0603 | locus YLR384C, strain iki3, stronger effect = lower value 0.0584 | locus YML120C, strain ndi1, stronger effect = lower value 0.0563 | locus YMR058W, strain fet3, stronger effect = lower value 0.0603 | locus YMR125W, strain sto1, stronger effect = lower value 0.0858 | locus YMR129W, stronger effect = lower value 0.0578 | locus YMR205C, strain PFK2, stronger effect = lower value 0.0864 | locus YMR231W, strain pep5, stronger effect = lower value 0.0649 | locus YNL071W, strain lat1, stronger effect = lower value 0.0603 | locus YNL183C, strain NPR1, stronger effect = lower value -0.00055 | locus YNL209W, strain ssb2, stronger effect = lower value 0.0572 | locus YNL248C, strain rpa49, stronger effect = lower value 0.0762 | locus YNL322C, strain KRE1 (second series), stronger effect = lower value 0.0643 | locus YNR049C, strain mso1, stronger effect = lower value 0.0565 | locus YOR001W, strain rrp6, stronger effect = lower value 0.0689 | locus YOR070C, strain gyp1, stronger effect = lower value 0.0566 | locus YOR080W, strain dia2, stronger effect = lower value 0.0627 | locus YOR083W, strain WHI5, stronger effect = lower value 0.0603 | locus YOR106W, strain vam3, stronger effect = lower value 0.0687 | locus YOR231W, strain MKK1, stronger effect = lower value 0.118 | locus YOR265W, strain rbl2, stronger effect = lower value 0.0558 | locus YOR270C, strain vph1, stronger effect = lower value 0.113 | locus YOR290C, strain snf2, stronger effect = lower value 0.0666 | locus YPL051W, strain arl3, stronger effect = lower value 0.0608 | locus YPL078C, strain atp4, stronger effect = lower value 0.0682 | locus YPL106C, strain sse1, stronger effect = lower value 0.111 | locus YPL240C, strain hsp82, stronger effect = lower value 0.0577 | locus YPL256C, strain CLN2, stronger effect = lower value 0.147
0.951 (inactive) and 0.106 (active): locus YJL095W, strain BCK1, stronger effect = lower value
0.99 (inactive) and 0.152 (active): locus YHR030C, strain SLT2, stronger effect = lower value
